Shown are actives, neighbours in structure and some others; about 2.3% of the full set was active somewhere.
CHO-K1 Ca antag: nonselective inhibitor or artifact in parental CHO-K1 cells; ATP-induced calcium, Fluo-8 fluorescence; inhibition, % at 3 µM; 0.6% of 360,000 active; AID 602250;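 active = inhibition above a per-plate cutoff, the plate's mean sample inhibition plus 3 SD, cut at about 24% in these data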;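 note: 0% = DMSO plus EC80 ATP and 100% = DMSO alone without ATP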
M1 ag: human M1 muscarinic receptor agonism; P11229; CHO-K1 hM1, Fluo-8 calcium fluorescence, agonist mode; 0% DMSO, 100% acetylcholine EC100; activation, % at 3 µM; 0.33% of 360,000 active; AID 588814;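 active = activation above the run's mean compound activation plus 3 SD, cut at about 16% in these data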;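 note: peak over basal fluorescence ratio within a 140 s kinetic read after compound addition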
Target sequence (P11229 whole entry, looked up): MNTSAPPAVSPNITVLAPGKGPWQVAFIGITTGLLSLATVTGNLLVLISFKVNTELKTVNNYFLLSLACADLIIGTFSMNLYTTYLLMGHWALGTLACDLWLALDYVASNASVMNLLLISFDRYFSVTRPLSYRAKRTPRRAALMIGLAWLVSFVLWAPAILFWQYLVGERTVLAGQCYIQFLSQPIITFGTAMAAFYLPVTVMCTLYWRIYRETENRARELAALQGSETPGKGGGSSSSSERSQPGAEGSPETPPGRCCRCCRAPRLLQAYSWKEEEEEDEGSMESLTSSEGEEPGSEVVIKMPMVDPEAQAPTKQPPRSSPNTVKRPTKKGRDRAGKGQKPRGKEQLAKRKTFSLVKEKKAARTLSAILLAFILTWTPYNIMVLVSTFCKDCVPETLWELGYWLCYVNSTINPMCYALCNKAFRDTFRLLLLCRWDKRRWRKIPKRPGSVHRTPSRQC
CHO-K1 Ca PAM: M1 PAM counterscreen hit in parental CHO-K1 cells. ATP EC20, Fluo-8 calcium fluorescence; 0% at ATP EC20, 100% at ATP max. activation, % at 3 µM. 0.02% of 360,000 active;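 active = activation above the run cutoff, the mean activation of all test compounds plus 3 SD, cut at about 40% in these data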;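 note: peak over basal fluorescence ratio in a 140 s read after ATP addition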
CHO-K1 Ca ag: M1 agonist counterscreen hit in parental CHO-K1 cells; Fluo-8 calcium fluorescence; scaled to maximal ATP response, vehicle zero; activation, % at 3 µM; 0.48% of 360,000 active; in the data active = activation above about 15%;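 note: untransfected CHO-K1 host cells lacking M1 receptor as counterscreen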
M1 PAM: human CHRM1 positive allosteric modulation; CHO-K1 hM1, Fluo-8 calcium fluorescence, ACh EC20; 0% = ACh EC20, 100% = maximal ACh; AID 588819; activation, % at 3 µM; 0.088% of 360,000 active; P11229; in the data active = activation above about 19%, passing the limit was not always enough
M1 antag: human CHRM1 antagonism | P11229 | CHO-K1 hM1, Fluo-8 calcium fluorescence, ACh EC80 antagonist | inhibition, % at 3 µM | 1.3% of 360,000 active;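 active = percent inhibition above its own plate's cutoff, namely the mean of that plate's compound wells plus 3 SD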;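 note: peak over basal fluorescence ratio during 140 s after agonist addition; 0% = ACh EC80 plus DMSO and 100% = DMSO alone without agonist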
* marks the source's active call; other numbers are inactive results.

SMILES	CHO-K1 Ca antag	M1 ag	CHO-K1 Ca PAM	CHO-K1 Ca ag	M1 PAM	M1 antag
Cc1cc(/C=N/n2cnnc2)c(C)n1-c1ccc(Cl)cc1	7	-4	-2	0	6	-4
Cc1ccc(NC(=S)NC(=O)c2ccc(-c3ccc(Cl)cc3)o2)c(O)c1	-10	-7	18	0	6	-8
O=C(c1ccc(F)cc1)N1CCN(c2cc(N3CCCCC3)c(F)cc2[N+](=O)[O-])CC1	0	-1	-10	2	-8	12
CN(C)c1ccc(/C=C(\C#N)C(=O)c2ccccc2)cc1	38*	125*	-5	46*	-35	76*
O=C(OCC(=O)N(Cc1ccccc1)Cc1ccccc1)c1ccccc1NCCO	10	0	-4	6	-8	21*
COc1cc(C)c(Cl)c(C)c1S(=O)(=O)NCc1cccnc1	27*	-2	-7	0	-1	14
C[C@@H]1CN([C@@H](C)CO)C(=O)c2cc(Br)cnc2O[C@H]1CN(C)C(=O)Nc1ccc(F)cc1	-6	-2	13	0	11	-19
CCOC(=O)N1CCC(NC(=O)c2oc3c(F)cccc3c2C)CC1	-19	-5	11	1	5	-2
C1=CN2CCC1C(c1ccccc1)C2 (stereo unspecified)	7	50*	2	0	-14	73*
COc1cc(/C=C2\SC(=S)N(NC(=O)c3cccnc3)C2=O)ccc1O	20	2	-6	4	-7	27*
CC(=O)c1cccc(OCc2cc(C(=O)N(C)Cc3cnccn3)no2)c1	-17	-3	28	2	2	4
CC1CCC(C(C)C)C(OC(=O)CSc2nc(N)cc(=O)[nH]2)C1 (stereo unspecified)	-4	0	-8	3	2	2
CC(C)(C)NC(=O)c1nc2ccccc2s1	7	-3	-5	0	-7	9
C=CCn1c(O)c(C=Nc2ccccc2)sc1=S	29*	-9	-12	-1	3	2
CN(CC(=O)Nc1cccc(S(=O)(=O)N2CCOCC2)c1)CC(=O)Nc1ccc(Cl)c(C(F)(F)F)c1	7	-2	-25	6	-14	42*
Cc1c(CN2CCC(CO)(Cc3cccc(C(F)(F)F)c3)CC2)c2ccccc2n1C	-4	-8	16	3	-26	26*
O=S(=O)(NC1CCN(Cc2ccccc2)CC1)c1ccc2ccccc2c1	-12	-6	18	4	-9	5
Cc1ccc(-c2nn3cnnc3c3ccccc23)cc1C	24*	-4	-4	0	7	-14
COc1cccc(C(c2nnnn2C(C)(C)C)N2CCN(C/C=C/c3ccccc3)CC2)c1OC (stereo unspecified)	17	-11	-6	0	-30	42*
CN(CC1CCCN(CCc2ccc(Cl)cc2)C1)C(=O)c1ccoc1 (stereo unspecified)	-13	-7	12	1	-13	12
CSc1ccc(CN2CCC(CO)(Cc3ccc(Cl)cc3)CC2)cc1	-3	-2	11	3	-23	56*
CN1CCC(Oc2ccccc2Sc2ccccc2)CC1	6	-9	3	4	-26	100*
O=C(NC(=O)c1ccccc1)OCC1CCCN2CCCCC12 (stereo unspecified)	3	-11	-13	0	6	-10
CC/C(C)=N/Nc1cccc([N+](=O)[O-])c1	5	-7	6	0	6	-5
CCN(CC)c1ccc(C2C(C(=O)OC(C)C)C(=O)CC(C)(O)C2C(=O)OC(C)C)cc1 (stereo unspecified)	7	-1	5	3	-9	30*
SMILES	CHO-K1 Ca antag	M1 ag	CHO-K1 Ca PAM	CHO-K1 Ca ag	M1 PAM	M1 antag
O=C(CSc1nnc(Nc2ccccc2)s1)NN1C(=O)NC2(CCCCC2)C1=O	-7	-5	13	0	8	-5
O=C(N/N=C/c1cc2ccccc2nc1Cl)/C(=C/c1cccs1)NC(=O)c1ccccc1	-8	-1	-20	3	-1	3
NC1=NC2(CCN(Cc3ccccc3)CC2)n2c(nc3ccccc32)N1	29*	-6	-8	-1	-4	-3
CSCc1c(C(=O)NCCc2ccccn2)oc2ccccc12	-10	-6	17	5	6	-3
CCN1/C(=C/c2ccc3cc(C)ccc3[n+]2CC)Sc2cc(C)c(C)cc21	50*	1	-15	11	-18	40*
CCc1nnc(NC(=O)CCC(=O)N2CCN(C3CCCCC3)CC2)s1	-16	19*	10	1	-4	-1
CCCc1nnc(NC(=O)Cn2c(=O)oc3ccccc32)s1	-10	2	20	3	6	-2
CC(C)Oc1ccccc1/C=N/NC(=O)c1ccc(F)cc1	-7	0	12	1	22*	-22
CCCCCCCCCC[n+]1cccc2c3ccccc3ccc21	40*	-3	-3	18*	-23	82*
Nc1nc(N)c(Br)c(Nc2ccc(Cl)c(Cl)c2)n1	-16	6	3	0	3	-2
Cc1c(C(=O)OC(C)C)sc(NC(=O)c2cnccn2)c1C(=O)OC(C)C	-8	1	11	1	17	-26
Cc1cccnc1CN1CCN(Cc2nc(C(c3ccccc3)c3ccccc3)no2)CC1	-2	-8	5	1	-26	71*
Cc1ccc(S(=O)(=O)Nc2ccc3c(c2)C(=O)N([C@@H](C)CO)C[C@@H](C)[C@@H](CN(C)S(=O)(=O)c2ccccc2)OCCCC[C@H](C)O3)cc1	24*	-6	-15	0	-4	-2
CCN(c1ccc(NC(=O)COC(=O)CCc2cc(OC)c(OC)c(OC)c2)cc1)C(C)C	-4	-10	14	2	1	2
CC1CC(C)(C)CC2(C1)NC(=O)N(CC(=O)N1CCN(S(=O)(=O)c3cccc(Cl)c3Cl)CC1)C2=O (stereo unspecified)	12	-6	-15	0	-20	45*
CCOCCCNC(=O)CCc1nnc2ccc(N3CCCCC3)nn12	-18	-6	4	1	1	-2
COc1ccccc1NC(=O)CNC(=O)c1ccc(Br)o1	8	1	5	0	17	-17
OC1(c2ccc(Cl)cc2)CCN(Cc2c[nH]c3ccccc23)CC1	-5	22*	13	3	-10	-17
Cc1ccc(OCC(=O)c2cc(C)n(CC(F)(F)F)c2C)c([N+](=O)[O-])n1	-7	1	-2	3	8	-4
COC(=O)c1cc2ccsc2n1Cc1nc(-c2ccc(OC)cc2)oc1C	-12	-10	6	1	-34	45*
CC(C)Sc1nc2c(cnn2-c2ccc(Cl)cc2)c(=O)[nH]1	-3	-2	3	0	12	1
CC(NC(=O)Nc1ccc(Cl)c(Cl)c1)C(c1ccccc1)N1CCOCC1 (stereo unspecified)	14	30*	10	38*	3	10

Screening data (PubChem BioAssay)
